Inconclusive results are not listed. Where a call stands in place of a potency, no number is given. A number with no mark means an inactive call. The source made the active and inactive calls. Unless noted, the call rests on the fitted dose curve; in most records, active means well fitted curve in the direction sought with a large enough effect; inconclusive means small, poorly fitted or top-dose-only effect, or another doubt; inactive means no such curve, though single readings can be large; an effect the other way counts as inactive or inconclusive.
What was measured:
[1] = target: Calcium and integrin-binding protein 1 (Homo sapiens) (UniProt Q99828); experiment: Primary qHTS for Identification of Calcium Integrin Binding Protein 1 (CIB1) Competitor (AID 1508620);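 further: GST tagged CIB1 binding a fluorescein labelled alphaIIb integrin peptide tracer; top concentration of the series differs between compounds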
Method in brief: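 CIB1-GST (1 uM final) and compound incubated 15 min at room temperature before adding FITC-alphaIIb peptide tracer (100 nM final). Competition for binding read by fluorescence polarization (ex 480, em 540) after another 15 min at room temperature.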

[2] = target: Cytochrome P450 2D6 (Homo sapiens) (UniProt P10635); experiment: Cytochrome P450 family 2 subfamily D member 6 (CYP2D6) small molecule antagonists: luciferase biochemical (cell-free) qHTS assay (AID 1645840; active means well fitted curve in the direction sought with a large enough effect in the repeat runs; an effect the other way counts as inactive or inconclusive; further: nearly all actives have a fitted effect of over 55% in size; further: potency means the concentration at half of the fitted maximal effect; on activity change, negative = inhibition: series mostly up to about 57 µM)
Method in brief: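 P450-Glo luminescent screen: recombinant CYP2D6 enzyme–proluciferin substrate mix preincubated with compound 10 min at room temperature, then NADPH regeneration added for 1 h at room temperature. Detection reagent added for 20 min; luciferin light read as relative luminescence units.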

[3] = target: Cytochrome P450 2C9 (Homo sapiens) (UniProt P11712); experiment: Cytochrome P450 family 2 subfamily C member 9 (CYP2C9) small molecule antagonists: luciferase biochemical (cell-free) qHTS assay (AID 1645842; active means well fitted curve in the direction sought with a large enough effect in the repeat runs; an effect the other way counts as inactive or inconclusive; further: nearly all actives have a fitted effect of over 55% in size; further: potency means the concentration at half of the fitted maximal effect; on activity change, negative = inhibition: series mostly up to about 57 µM)
Method in brief: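 Luminescence, after 20 min with luciferin detection reagent, reflected CYP2C9 turnover during a 1 h NADPH-driven reaction at 37C. Enzyme-substrate mix contained 0.4% bovine serum albumin and was preincubated with compound 10 min at room temperature.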

[4] = Primary qHTS for inhibitors of nuclear receptor binding SET domain protein 2 (NSD2) in an isogenic RCH-ACV NSD2 p.E1099K mutant (9B) (AID 1645876); further: nearly all actives have a fitted effect of over 70% in size; further: potency means the concentration at half of the fitted maximal effect
[5] = Primary qHTS for inhibitors of nuclear receptor binding SET domain protein 2 (NSD2) in an RCH-ACV wild type WT cells (2C) (AID 1645877); further: nearly all actives have a fitted effect of over 70% in size

Sequence of Cytochrome P450 2C9 (Homo sapiens) (P11712 whole entry, looked up): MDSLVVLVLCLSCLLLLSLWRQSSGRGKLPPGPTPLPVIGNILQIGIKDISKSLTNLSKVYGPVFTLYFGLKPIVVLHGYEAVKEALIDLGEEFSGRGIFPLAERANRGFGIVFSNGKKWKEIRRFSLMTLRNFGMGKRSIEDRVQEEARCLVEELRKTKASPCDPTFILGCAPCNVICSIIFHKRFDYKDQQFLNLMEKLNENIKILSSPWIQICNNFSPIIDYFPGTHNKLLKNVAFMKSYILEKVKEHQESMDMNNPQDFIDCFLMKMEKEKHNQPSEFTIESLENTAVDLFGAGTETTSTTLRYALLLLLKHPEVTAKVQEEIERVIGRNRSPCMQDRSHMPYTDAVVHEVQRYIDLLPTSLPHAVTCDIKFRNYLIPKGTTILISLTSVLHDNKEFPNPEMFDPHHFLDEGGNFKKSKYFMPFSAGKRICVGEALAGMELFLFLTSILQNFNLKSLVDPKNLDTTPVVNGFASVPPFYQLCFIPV
Sequence of Calcium and integrin-binding protein 1 (Homo sapiens) (Q99828 whole entry, looked up): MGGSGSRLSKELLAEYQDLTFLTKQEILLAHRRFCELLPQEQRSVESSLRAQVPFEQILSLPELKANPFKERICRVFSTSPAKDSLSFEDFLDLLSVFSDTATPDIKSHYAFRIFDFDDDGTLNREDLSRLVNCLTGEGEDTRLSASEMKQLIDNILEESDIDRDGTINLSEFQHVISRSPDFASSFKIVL
Sequence of Cytochrome P450 2D6 (Homo sapiens) (P10635 whole entry, looked up): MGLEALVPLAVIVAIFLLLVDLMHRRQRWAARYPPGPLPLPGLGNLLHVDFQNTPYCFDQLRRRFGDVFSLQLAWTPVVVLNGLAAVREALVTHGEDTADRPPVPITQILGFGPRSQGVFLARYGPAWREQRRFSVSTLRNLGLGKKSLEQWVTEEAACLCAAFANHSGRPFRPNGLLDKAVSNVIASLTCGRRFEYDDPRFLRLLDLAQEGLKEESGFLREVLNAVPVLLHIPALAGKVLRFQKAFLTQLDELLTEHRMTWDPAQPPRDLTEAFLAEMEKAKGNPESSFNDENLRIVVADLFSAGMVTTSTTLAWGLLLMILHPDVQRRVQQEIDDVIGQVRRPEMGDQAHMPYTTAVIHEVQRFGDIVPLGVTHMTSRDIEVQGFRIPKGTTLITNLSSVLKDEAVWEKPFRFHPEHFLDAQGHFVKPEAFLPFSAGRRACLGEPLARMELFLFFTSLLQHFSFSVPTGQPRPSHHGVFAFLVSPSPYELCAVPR

In the case of `CCC(C)(C)C1CCc2c(sc(NC(=O)c3ccc(Br)cc3)c2C#N)C1` (stereo unspecified), the Potency [1] is reported as “inactive”, the Potency [2] is reported as “inactive” and the Potency [3] is reported as “inactive”. The Potency [4] was “inactive” and the Potency [5] was “inactive”.

For `CC(=O)Nc1cccc2c1c(Sc1ccc(Cl)cc1)c(C)n2CC(=O)O`, the Potency [1] was “inactive”, the Potency [2] was “inactive” and the Potency [3] was 13.5 µM (active). For the same molecule, the Potency [4] was “inactive” and the Potency [5] was “inactive”.

In the case of `COc1ccnc(CCc2nc3ncccc3[nH]2)c1`, the Potency [1] is reported as “inactive”, the Potency [2] is reported as “inactive” and the Potency [3] is reported as “inactive”. For the same molecule, the Potency [4] was “inactive” and the Potency [5] was “inactive”.

With `NC1=NC2(c3cc(NC(=O)c4ccc(F)cn4)ccc3F)COCC2CS1` (stereo unspecified) the Potency [1] was “inactive”, the Potency [2] was 4.77 µM (active) and the Potency [3] was 9.52 µM (active). The Potency [4] was “inactive” and the Potency [5] was “inactive”.

In the case of `Cc1cc(Cn2cnc3c2CC(C(=O)O)N(C(=O)C(c2ccccc2)c2ccccc2)C3)ccc1N(C)C` (stereo unspecified), the Potency [1] is reported as “inactive”, the Potency [2] is reported as “inactive” and the Potency [3] is reported as “inactive”. For the same molecule, the Potency [4] was “inactive” and the Potency [5] was “inactive”.

With `Nc1nc(COC(=O)c2ccc([N+](=O)[O-])cc2)nc(Nc2ccccc2)n1` the Potency [1] was “inactive”, the Potency [2] was “inactive” and the Potency [3] was 21.3 µM (active). The Potency [4] was “inactive” and the Potency [5] was “inactive”.

With `CNc1nc(Nc2cn(C(C)(C)C#N)nc2C)ncc1C(F)(F)F` the Potency [1] was “inactive”, the Potency [2] was “inactive” and the Potency [3] was 7.56 µM (active). For the same molecule, the Potency [4] was “inactive” and the Potency [5] was “inactive”.

With `Cc1onc(-c2ccccc2Cl)c1C(=O)N(C)c1ccc(Cl)cc1` the Potency [1] was “inactive”, the Potency [2] was “inactive” and the Potency [3] was 13.5 µM (active). For the same molecule, the Potency [4] was “inactive” and the Potency [5] was “inactive”.

With `c1cc(-c2cc(C3CCNCC3)[nH]n2)ccn1` the Potency [1] was “inactive”, the Potency [2] was 15.1 µM (active) and the Potency [3] was “inactive”. The Potency [4] was “inactive” and the Potency [5] was “inactive”.

For `O=[N+]([O-])c1cc(Cl)ccc1S(=O)(=O)N1CCN(Cc2ccccc2)CC1`, the Potency [1] was “inactive”, the Potency [2] was 0.756 µM (active) and the Potency [3] was “inactive”. The Potency [4] was “inactive” and the Potency [5] was “inactive”.

For `COC(=O)[C@H](Cc1ccc([N+](=O)[O-])cc1)NC(=O)c1cccc2ccccc12`, the Potency [1] was “inactive”, the Potency [2] was 2.13 µM (active) and the Potency [3] was 3.79 µM (active). The Potency [4] was “inactive” and the Potency [5] was “inactive”.

For `CNC(=O)c1ccc2c(c1)CCO[C@H]2CCN1CCN(c2ccc(C(N)=O)cc2)CC1`, the Potency [1] was “inactive”, the Potency [2] was “inactive” and the Potency [3] was “inactive”. For the same molecule, the Potency [4] was “inactive” and the Potency [5] was “inactive”.

In the case of `CCC1(O)CC2c3cc(OC)c(OC)cc3CCN2CC1CC(C)C` (stereo unspecified), the Potency [1] is reported as “inactive”, the Potency [2] is reported as 0.849 µM (active) and the Potency [3] is reported as “inactive”. For the same molecule, the Potency [4] was “inactive” and the Potency [5] was “inactive”.

For `COc1cc(Nc2nc3ccccc3nc2NS(=O)(=O)c2cccc(NC(=O)c3ccc(C)c(OC)c3)c2)cc(OC)c1`, the Potency [1] was “inactive”, the Potency [2] was “inactive” and the Potency [3] was 1.51 µM (active). The Potency [4] was “inactive” and the Potency [5] was “inactive”.

With `Cc1ccc2nc(NC(=O)CSc3nc4c(c(=O)n3-c3ccc(F)cc3)SCC4)sc2c1` the Potency [1] was “inactive”, the Potency [2] was “inactive” and the Potency [3] was 3.38 µM (active). The Potency [4] was “inactive” and the Potency [5] was “inactive”.

In the case of `CCC[C@H](N[C@@H](C)C(=O)N1[C@H](C(=O)O)C[C@@H]2CCCC[C@@H]21)C(=O)O`, the Potency [1] is reported as “inactive”, the Potency [2] is reported as “inactive” and the Potency [3] is reported as “inactive”. The Potency [4] was “inactive” and the Potency [5] was “inactive”.

In the case of `O=C(O)c1cc(C(F)(F)F)ccc1N1CC[C@H](OCc2ccccn2)C1`, the Potency [1] is reported as “inactive”, the Potency [2] is reported as “inactive” and the Potency [3] is reported as 19 µM (active). The Potency [4] was “inactive” and the Potency [5] was “inactive”.

For `Cc1oc2nc3c(c(NC(=O)CN4CCCC4=O)c2c1C)CCCC3`, the Potency [1] was “inactive”, the Potency [2] was “inactive” and the Potency [3] was “inactive”. The Potency [4] was “inactive” and the Potency [5] was “inactive”.

For `Cc1ccc2[nH]c(=O)c(C3=NN(C(=O)CCC(=O)O)C(c4ccc(Br)cc4)C3)c(-c3ccccc3)c2c1` (stereo unspecified), the Potency [1] was “inactive”, the Potency [2] was “inactive” and the Potency [3] was 26.8 µM (active). The Potency [4] was “inactive” and the Potency [5] was “inactive”.

With `CCOC(=O)C1=C(N)Oc2ccc(Cl)cc2C1C(C#N)C(=O)OCC` (stereo unspecified) the Potency [1] was “inactive”, the Potency [2] was 16.9 µM (active) and the Potency [3] was 10.7 µM (active). For the same molecule, the Potency [4] was “inactive” and the Potency [5] was “inactive”.

Molecule `O=C(O)[C@H]1Cc2ccccc2CN1` has an activity change, negative = inhibition [1] of 5.95% [at 12.4 µM], an activity change, negative = inhibition [2] of 4.56% [at 11.5 µM] and an activity change, negative = inhibition [3] of 2.02% [at 11.5 µM]. The outcome [4] was “inactive [at 4.96 µM]” and the outcome [5] was “inactive [at 4.96 µM]”.

With `O=C(Cn1c2ccccc2c2nc3n(c(=O)c21)CCS3)N1CCCC1` the Potency [1] was “inactive”, the Potency [2] was “inactive” and the Potency [4] was “inactive”. For the same molecule, the Potency [5] was “inactive”.

With `CC1(C)CC=C(c2cnc3ccccc3c2)c2cc(C(=O)Nc3ccc(C(=O)O)cc3)ccc21` the Potency [1] was “inactive” and the Potency [3] was 21.3 µM (active).

In the case of `COc1cc(Nc2nc3c(s2)CCCC3c2ccccc2)ccc1-n1cnc(C)c1` (stereo unspecified), the Potency [1] is reported as “inactive”, the Potency [2] is reported as 0.275 µM (active) and the activity change, negative = viability loss [4] is reported as -1.48% [at 9.23 µM]. For the same molecule, the outcome [5] was “inactive [at 9.23 µM]”.

For `O=C(CCCCC1CCCCC1)N1CCC(c2cnc[nH]2)CC1`, the Potency [1] was “inactive”, the Potency [2] was 5.35 µM (active) and the Potency [4] was 23 µM (active).

For `Cc1ccc(Nc2nnc(-c3ccc([N+](=O)[O-])cc3)o2)cc1Cl`, the Potency [1] was “inactive”, the Potency [2] was “inactive” and the Potency [5] was “inactive”.

From PubChem BioAssay (NCATS)
